# What was measured:
# Test in all cases: PBM binding z-score (relative to random genomic background probes); higher = stronger binding; sequences stand for … in GC…GCGATTGACAGCGTAGAATGAAGG
# [1] = system: FXR:RXRa (NR concentration 270 nM, RXRa partner concentration 90 nM)
# Method in brief: (§1)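 Regression normalization was applied to scanned fluorescence from custom Agilent 4×180K protein-binding microarrays. Before scanning, arrays were incubated 1 h with ligand-free nuclear receptor dimers, and binding was detected with antibodies against each partner (one per run). Binding z-scores use the random background probes as reference.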
# [2] = system: LXRa:RXRa (NR concentration 270 nM, RXRa partner concentration 90 nM)
# Method in brief: as §1
# [3] = system: LXRa homodimer (NR concentration 270 nM)
# Method in brief: as §1
# [4] = system: LXRb:RXRa (NR concentration 270 nM, RXRa partner concentration 90 nM)
# Method in brief: as §1
# [5] = system: LXRb homodimer (NR concentration 270 nM)
# Method in brief: as §1
# [6] = system: PPARa:RXRa (NR concentration 270 nM, RXRa partner concentration 90 nM)
# Method in brief: as §1
# [7] = system: PPARg:RXRa (NR concentration 180 nM, RXRa partner concentration 90 nM)
# Method in brief: as §1
# [8] = system: PPARg:RXRa 270nM:90nM, anti-RXR (NR concentration 270 nM, RXRa partner concentration 90 nM)
# Method in brief: as §1
# [9] = system: PPARg:RXRa 30nM:10nM, anti-RXR (NR concentration 30 nM, RXRa partner concentration 10 nM)
# Method in brief: as §1
# [10] = system: PPARg:RXRa 90nM:30nM, anti-RXR (NR concentration 90 nM, RXRa partner concentration 30 nM)
# Method in brief: as §1
# [11] = system: PPARg:RXRa DBDmut IVT, anti-RXR (DBD mutation: RXRa K156A/R161A, NR concentration 270 nM, RXRa partner concentration 90 nM)
# Method in brief: as §1
# [12] = system: PPARg:RXRa IVT, anti-PPARg (NR concentration 270 nM, RXRa partner concentration 90 nM)
# Method in brief: as §1
# [13] = system: PPARg DBDmut:RXRa IVT, anti-PPARg (DBD mutation: PPARg1 K132A/R137A, NR concentration 270 nM, RXRa partner concentration 90 nM)
# Method in brief: as §1
# [14] = system: PPARg DBDmut IVT, anti-PPARg (DBD mutation: PPARg1 K132A/R137A, NR concentration 270 nM)
# Method in brief: as §1
# [15] = system: PPARg homodimer (NR concentration 180 nM)
# Method in brief: as §1
# [16] = system: PXR:RXRa (NR concentration 270 nM, RXRa partner concentration 90 nM)
# Method in brief: as §1
# [17] = system: PXR homodimer (NR concentration 270 nM)
# Method in brief: as §1
# [18] = system: RARa:RXR (NR concentration 270 nM, RXRa partner concentration 90 nM)
# Method in brief: as §1
# [19] = system: RARa homodimer (NR concentration 270 nM)
# Method in brief: as §1
# [20] = system: RARb:RXRa (NR concentration 270 nM, RXRa partner concentration 90 nM)
# Method in brief: as §1
Sequence,PBM binding z-score [1],PBM binding z-score [2],PBM binding z-score [3],PBM binding z-score [4],PBM binding z-score [5],PBM binding z-score [6],PBM binding z-score [7],PBM binding z-score [8],PBM binding z-score [9],PBM binding z-score [10],PBM binding z-score [11],PBM binding z-score [12],PBM binding z-score [13],PBM binding z-score [14],PBM binding z-score [15],PBM binding z-score [16],PBM binding z-score [17],PBM binding z-score [18],PBM binding z-score [19],PBM binding z-score [20]
GCTCGGAGGACAAGGTCAGAACTTTGTCCGTAGA,1.86,1.64,-0.253,1.31,-0.462,2.22,0.592,1.57,0.0801,0.802,-0.664,0.754,-0.824,-0.981,0.718,1.87,-0.398,2,-0.812,3.2
TCTAGCAGGCCAGAGGCTCACTCAAGAGGTACGG,-1.6,-1.07,-0.954,-0.966,-1.81,-0.344,0.578,1.01,1.38,1.21,0.411,-0.442,-1.19,-2.42,-1.71,-0.83,-1.3,-0.758,-1.3,-0.419
CTACCGAGGTGAACAAGGTCGTTGATTACTATTC,1.49,1.66,0.107,2.37,-0.186,3.16,1.79,1.8,0.0798,0.754,2.91,3.47,0.523,0.329,0.965,3.25,1.95,2.62,-0.15,2.19
TCTAGTTGGTCACGGAGGTCACACTCGACGGGTA,3,3.28,2.58,3.06,0.84,3.75,2.84,3.93,3.54,3.5,2.74,4.57,1.32,0.684,2.95,4.31,1.37,4.2,1.39,3.91
GCTTGTAGATCAAGTTTAAGAAAGACTAAGCTAA,-0.477,-0.231,-0.318,-0.15,-0.39,0.142,-0.204,-0.0876,-0.116,-0.107,0.956,0.313,0.0425,0.223,-0.136,0.206,0.211,0.203,-0.548,-0.0982
CCGACTGGGGCTTAAGGTTACCATAAGCCAGCCC,0.202,1.84,-0.512,0.703,-1.22,0.992,0.91,1.99,-0.108,1.29,0.244,0.428,-1.39,-1.88,0.217,0.141,-0.395,1.08,-0.504,0.868
CGTCAAGGTTCAAGGTAACGTAACAGAAAGCAGC,4.59,3.3,0.601,2.06,-0.166,3.56,2.25,2.63,0.331,1.55,-0.0787,0.903,-0.883,-0.847,1.12,1.87,0.422,2.3,-0.0336,3.24
CCGACTGGGGCATAAGGTTTCCATAAGCCAGCCC,0.03,-0.0633,-0.565,-0.536,-1.41,0.26,1.11,1.75,-0.0792,1.44,3.04,2.38,-1.41,-1.66,-0.419,-0.536,-0.762,-0.479,0.00521,0.514
CATACTGGGTCAGCTAGGCCAGAGTAGGGACGGC,0.696,0.526,-0.513,0.249,-0.198,2.16,3.45,2.95,0.499,2.06,4.6,5.45,0.321,0.266,0.468,0.34,-0.327,0.776,-0.0823,3.04
ATCTCTAGGTAAAGATAGTTCAATGAATGCAAAT,0.446,4.83,1.09,1.44,0.777,1.15,1.03,0.735,0.381,0.638,2.11,1.74,1.55,1.22,0.945,1.65,1.02,0.946,1.4,1.07
AGTCAAAGTTCAGGACGAGGTAACGTGAAGCACG,4.49,3.69,1,1.68,-0.0491,3.33,4.84,4.84,2.04,4.12,-0.189,2.06,0.679,0.0315,1.48,2.72,0.947,2.65,1.04,4.51
TTACCAAGGTGAAGGTCATTGATCCCTCTGTAGA,4.39,4.39,2.26,3.7,-0.235,4.36,5.26,5.49,3.52,5.38,2.03,4.57,1.28,-0.00818,2.06,3.74,0.712,3.95,0.469,3.88
ATCTCTAGGTAAGACTCACTTCAGTGAAGAACGC,0.0875,0.0793,-0.134,0.11,0.863,0.00782,0.276,0.0551,0.479,0.192,1.59,1.19,0.772,1.01,0.77,-0.228,0.171,-0.265,0.334,-0.0456
TCTTGTAGATCAATAGAGGTGAAGAAAGTGCGCT,1.02,0.833,-0.122,0.533,-0.232,1.5,0.0312,1.72,2.84,2.21,2.33,1.64,0.582,1.07,-0.35,1.52,-0.318,1.28,0.328,0.777
CCTTACGGGTCACTGACAGTTTATAGCATTTGGA,5.44,4.17,0.494,3.4,-0.118,5.18,4.21,4.37,1.57,3.25,3.68,3.57,0.77,0.36,2.21,4.38,0.495,4.35,1,3.9
GGAACGAGGGCATTCGAGTTTATAGCATGGCGAT,1.12,4.61,0.296,0.629,-0.537,1.57,0.982,0.798,-0.0706,0.209,2.91,2.31,-0.439,-0.834,-0.0637,5.87,7.33,1.14,-0.16,1.9
TTACCAAGGTGAATGGTCGTTGATGCACGCCTTG,0.766,0.485,-0.417,0.403,-0.853,1.35,1.32,2.39,1.14,2.06,2.03,2.67,0.334,0.253,0.0353,0.0282,-0.612,0.364,0.953,1.46
CGTCAAAGTTCAAGGTACCGTAACAGAAAGCAGC,6.16,5.65,3.11,3.48,0.91,4.61,4,4.81,1.82,3.9,0.47,1.61,0.0848,0.822,2.35,3.99,2.46,3.45,0.789,5.08

# Reference: the supplement of paper PMC6555819
